Where two headings read alike, the source gives them in different places.
Assays:
Set-up in all cases: species or system human, MV4-11 + K-562 + COLO205 + SK-N-BE2 + OVCAR-8
[1] = test system: DCTPP1; details: read-out: apparent Kd, n = 1
[2] = test system: EPHB4; details: read-out: apparent Kd; compound concentrations: 100 nM and 1000 nM (sheet 'Samples'), CATDS: 0.37827965470914299; n = 1
[3] = test system: RIPK3; details: read-out: apparent Kd, compound concentrations: 100 nM and 1000 nM (sheet 'Samples'), n = 1
[4] = test system: DDR1; details: read-out: apparent Kd, n = 1
[5] = test system: JAK2; details: read-out: apparent Kd, n = 1
[6] = test system: PIK3CA; details: read-out: apparent Kd; compound concentrations:100 nM and 1000 nM (sheet 'Samples'); n = 1
[7] = test system: PIK3CD; details: read-out: apparent Kd; compound concentrations:100 nM and 1000 nM (sheet 'Samples'); n = 1
[8] = test system: RET; details: read-out: apparent Kd, n = 1
[9] = test system: FLT3; details: read-out: apparent Kd; compound concentrations: 100 nM and 1000 nM (sheet 'Samples'), CATDS: 0.139763894659995; n = 1
[10] = test system: FLT4; details: read-out: apparent Kd, compound concentrations: 100 nM and 1000 nM (sheet 'Samples'), n = 1
[11] = test system: CSNK2A1;CSNK2A3; details: read-out: apparent Kd; compound concentrations: 100 nM and 1000 nM (sheet 'Samples'), CATDS: 0.22184782024324001; n = 1
[12] = test system: GAK; details: read-out: apparent Kd; compound concentrations: 100 nM and 1000 nM (sheet 'Samples'), CATDS: 0.30476726939930399; n = 1
[13] = test system: MAPK9; details: read-out: apparent Kd; compound concentrations: 100 nM and 1000 nM (sheet 'Samples'), CATDS: 0.27430209396639399; n = 1
[14] = test system: TTK; details: read-out: apparent Kd; compound concentrations: 100 nM and 1000 nM (sheet 'Samples'), CATDS: 0.21902937280851401; n = 1
[15] = test system: MAP3K1; details: read-out: apparent Kd; compound concentrations: 100 nM and 1000 nM (sheet 'Samples'), CATDS: 0.16547922944675; n = 1
[16] = test system: NLK; details: read-out: apparent Kd; compound concentrations:100 nM and 1000 nM (sheet 'Samples'); n = 1
[17] = test system: PDXK; details: read-out: apparent Kd; compound concentrations:100 nM and 1000 nM (sheet 'Samples'); n = 1
[18] = test system: PIK3C3; details: read-out: apparent Kd; compound concentrations:100 nM and 1000 nM (sheet 'Samples'); n = 1
[19] = test system: PIK3CB; details: read-out: apparent Kd; compound concentrations:100 nM and 1000 nM (sheet 'Samples'); n = 1
[20] = test system: T1, DJA1; details: read-out: apparent Kd; compound concentrations: 100 nM and 1000 nM (sheet 'Samples'), CATDS: 0.31646295058989898; n = 1
T1 construct: gene DNAJA1

[21] = test system: EGFR; details: read-out: apparent Kd; compound concentrations: 100 nM and 1000 nM (sheet 'Samples'), CATDS: 7.48044992603729E-2; n = 1
[22] = test system: HCK; details: read-out: apparent Kd; compound concentrations: 100 nM and 1000 nM (sheet 'Samples'), CATDS: 0.11641359939997301; n = 1
[23] = test system: LYN; details: read-out: apparent Kd; compound concentrations: 100 nM and 1000 nM (sheet 'Samples'), CATDS: 9.0520394407802393E-2; n = 1
[24] = test system: MAPK11; details: read-out: apparent Kd; compound concentrations: 100 nM and 1000 nM (sheet 'Samples'), CATDS: 7.53995695049028E-2; n = 1
[25] = test system: TAOK3; details: read-out: apparent Kd; compound concentrations: 100 nM and 1000 nM (sheet 'Samples'), CATDS: 7.5717255281347595E-2; n = 1
[26] = test system: TNK1; details: read-out: apparent Kd; compound concentrations: 100 nM and 1000 nM (sheet 'Samples'), CATDS: 0.107193891906807; n = 1
[27] = test system: YES1; details: read-out: apparent Kd; compound concentrations: 100 nM and 1000 nM (sheet 'Samples'), CATDS: 0.13069382201385599; n = 1
[28] = test system: GARS; details: read-out: apparent Kd; compound concentrations: 100 nM and 1000 nM (sheet 'Samples'), CATDS: 0.27158737746623501; n = 1
[29] = test system: NTRK1; details: read-out: apparent Kd; compound concentrations: 100 nM and 1000 nM (sheet 'Samples'), CATDS: 0.40728649446902998; n = 1
[30] = compound concentrations:100 nM and 1000 nM (sheet 'Samples')

NC(=O)c1cc(-c2ccc(F)cc2)cc(-c2ccncc2)c1N [GSK620503A]
potency estimated from few doses ([1]; compound concentrations: 100 nM and 1000 nM (sheet 'Samples'), CATDS: 0.31656078381531599): 1520 nM
potency estimated from few doses [2]: 1070 nM
potency estimated from few doses ([3]; CATDS: 0.31274412248273797): 1560 nM

CN1CCN(CCNc2nc3cc(Oc4ccc(NC(=O)Nc5cc(C(F)(F)F)ccc5F)cc4)ccc3[nH]2)CC1.CN1CCN(CCNc2nc3cc(Oc4ccc(NC(=O)Nc5cc(C(F)(F)F)ccc5F)cc4)ccc3[nH]2)CC1.Cl.Cl [GW768504A]
potency estimated from few doses [4, 30]: 584 nM
potency estimated from few doses [5, 30]: 634 nM
potency estimated from few doses [6]: 230 nM
potency estimated from few doses [7]: 97.4 nM
potency estimated from few doses [8, 30]: 1080 nM

CN(c1ccc2c(c1)nc(NCc1ccccc1)n2C)c1ccnc(Nc2ccc(CS(C)(=O)=O)cc2)n1.Cl [GW811603A]
potency estimated from few doses ([4]; compound concentrations: 100 nM and 1000 nM (sheet 'Samples'), CATDS: 0.142121036969732): 962 nM
potency estimated from few doses [9]: 1030 nM
potency estimated from few doses ([10]; CATDS: 0.42297219111770701): 63.4 nM
potency estimated from few doses ([5]; compound concentrations: 100 nM and 1000 nM (sheet 'Samples'), CATDS: 0.17425354278837099): 465 nM
potency estimated from few doses ([8]; compound concentrations: 100 nM and 1000 nM (sheet 'Samples'), CATDS: 0.369571760306865): 79.9 nM

CNc1nc(Nc2ccc(C(=O)N3CCOCC3)cc2OC)ncc1Cl [HG-10-102-01]
potency estimated from few doses [11]: 2220 nM
potency estimated from few doses [12]: 1180 nM
potency estimated from few doses [13]: 1430 nM
potency estimated from few doses [14]: 2290 nM

CN(c1ccc2c(c1)nc(NCc1ccc(F)cc1)n2C)c1ccnc(Nc2ccc(CS(C)(=O)=O)cc2)n1.Cl [GW813244A]
potency estimated from few doses ([4]; compound concentrations: 100 nM and 1000 nM (sheet 'Samples'), CATDS: 0.20099617628952601): 841 nM
potency estimated from few doses ([10]; CATDS: 0.39951332259871902): 166 nM
potency estimated from few doses [15]: 1840 nM
potency estimated from few doses ([8]; compound concentrations: 100 nM and 1000 nM (sheet 'Samples'), CATDS: 0.40344037001579403): 163 nM

O=c1cc(N2CCOCC2)nc2n(Cc3cccc(Cl)c3Cl)c(C3CC3)nn12 [GSK2358994A]
potency estimated from few doses [1, 30]: 1200 nM
potency estimated from few doses [16]: 2260 nM
potency estimated from few doses [17]: 1950 nM
potency estimated from few doses [18]: 9.02 nM
potency estimated from few doses [19]: 3.64 nM
potency estimated from few doses [7]: 14.2 nM

O=C(Nc1cccc(-c2nn3ncccc3c2-c2ccnc(Nc3ccccc3)n2)c1)c1c(F)cccc1F [GSK198271A]
potency estimated from few doses ([4]; compound concentrations: 100 nM and 1000 nM (sheet 'Samples'), CATDS: 0.101729312677661): 711 nM
potency estimated from few doses [20]: 111 nM
potency estimated from few doses [21]: 1600 nM
potency estimated from few doses [22]: 537 nM
potency estimated from few doses [23]: 933 nM
potency estimated from few doses [24]: 1560 nM
potency estimated from few doses ([3]; CATDS: 9.4746109979172405E-2): 836 nM
potency estimated from few doses [25]: 1540 nM
potency estimated from few doses [26]: 635 nM
potency estimated from few doses [27]: 431 nM

FC(F)(F)c1ccc(-c2nn3ncccc3c2-c2ccnc(Nc3ccccc3)n2)cc1 [GW828206X]
potency estimated from few doses ([4]; compound concentrations: 100 nM and 1000 nM (sheet 'Samples'), CATDS: 0.34932428035118401): 1130 nM
potency estimated from few doses [28]: 2010 nM
potency estimated from few doses [29]: 854 nM

— publication PMC11062922 (Nature Chemical Biology, 2023)
